Over roughly 33,000 sequences, “E-score (-0.5 to 0.5)” has its median near -0.013; the highest 2% begin near 0.3. This is one part of a sample in which the highest values are shown more often than they occur.
Each sequence was assayed against T1, Msn1 (UniProt P22148) (assay: PBM E-score (8-mer binding enrichment) (E-score (-0.5 to 0.5)); higher = stronger / more preferred TF binding). Conditions: protein concentration: 200 nM; construct: GST-full length.
T1 sequence: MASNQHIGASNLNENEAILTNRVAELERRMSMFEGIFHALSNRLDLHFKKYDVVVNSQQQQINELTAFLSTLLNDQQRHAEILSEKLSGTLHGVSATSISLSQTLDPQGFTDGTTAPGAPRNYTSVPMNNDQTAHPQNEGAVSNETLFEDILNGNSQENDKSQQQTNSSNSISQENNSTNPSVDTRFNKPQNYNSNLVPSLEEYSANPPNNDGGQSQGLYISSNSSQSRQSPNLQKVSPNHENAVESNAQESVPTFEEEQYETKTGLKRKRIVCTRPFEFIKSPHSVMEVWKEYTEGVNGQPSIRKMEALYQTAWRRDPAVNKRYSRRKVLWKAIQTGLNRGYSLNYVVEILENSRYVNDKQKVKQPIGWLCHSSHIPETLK
How it was run: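 Yeast transcription factors carrying a GST tag, as full-length proteins or DNA-binding domains, were produced by PURExpress in vitro transcription/translation. About 100-200 nM protein was applied to universal all-10-mer Agilent arrays, double-stranded by primer extension on fresh or once-stripped slides. Bound protein was detected with fluorescent anti-GST, and scans were normalised with masliner. The Universal PBM Analysis Suite gave each ungapped eight-base word, pooled with its reverse complement, an E-score, a modified Wilcoxon-Mann-Whitney statistic.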

Sequence	PBM E-score
AACGACAA	0.262
AGGATGTG	-0.0903
GAAAAGGC	-0.0462
ATTGTCAG	0.218
AAAGACAG	0.193
AACAATTA	0.165
ACAAGGAG	0.0113
CCCTCGAG	-0.11
GTTGTCCA	0.381
CACATGAC	-0.0252
AAATGAAA	0.305
TGACACAA	0.183
AAATGGAA	0.131
GCAGACAA	0.341
CAGGCCGC	-0.144
ATCACGGA	0.136
CGAAGATC	-0.0505
ATTTCGCA	0.201
ATGAGACC	-0.0403
ACGACACG	0.206
GTCCGAAA	0.312
AACAAGAC	0.135
AGCCACGA	-0.181
GATTGTCC	0.458
GACGCGAA	0.0618

Sequence	PBM E-score
GCGATCAA	-0.0507
GACAGACA	0.414
AGTGTCCC	0.375
ACAATTGC	0.191
ACATATTA	0.351
ATAGCGGG	-0.192
AATTAATT	0.168
CGCTCTGC	-0.112
CGACAAAG	0.294
AATAAAGT	0.209
CACGGACG	0.175
ACAATCTA	0.0825
CATAGACC	-0.0541
AAGGACAT	0.49
CAGGTGGA	-0.193
CAGACAAC	0.212
ACATTTCG	0.241
AATGGAGC	-0.132
CGACATGA	0.207
ACAAACGC	0.172
CGATGACA	0.314
TAGGAATA	0.0598
CATGGACA	0.47
GACAGAAA	0.291
CGTCCCTA	-0.0646

Sequence	PBM E-score
CGCGTGTA	0.114
TGTAGACA	0.261
CTGACACA	0.0572
CGCCTGAC	-0.0177
CTCTTAGC	-0.0929
AGGGACGA	0.261
CCATGTCG	0.239
GAAAGTGC	-0.0805
CGATGTTC	-0.0457
ATGAGACG	-0.109
AGATGACA	0.157
ATTTATAA	0.322
ACAATACA	0.0447
GTCCTAGA	0.342
CACACAAA	0.115
CTGTCAAA	0.0466
TACCGGGA	0.148
CGGGACAG	0.197
CGTACAAG	0.0872
GCGCCTAA	0.129
AAACAGTA	-0.0344
CGATGTCA	0.0775
AGATGTCG	0.0151
CCGACAAG	0.13
CATAGATA	0.126

Sequence	PBM E-score
GCAAATTA	-0.0115
ACTAAAAG	0.0984
GCAGCCCA	-0.0983
CTCAGACA	0.317
TGTACTAA	0.321
AATACCTG	-0.0275
CTGAGACC	-0.18
AAGACTAT	-0.0507
CACAAACC	-0.135
ACTGTACT	-0.00421
ACAACCCA	0.0013
CAACGTTG	0.128
TGGGGAAA	-0.0201
AATAGGAA	0.102
ACAATGTA	0.156
AATGCGTG	0.0114
ACATGGAC	0.326
CGAGGACA	0.453
TGTGACAA	0.377
AATCTTGG	0.0184
CCCAGGAC	0.0729
ACAACATG	0.0414
TATAGACA	0.405
AGGAAATC	0.0408
TGCGGAAA	0.0764

Sequence	PBM E-score
AAGGCTAG	0.0752
CGGTGTCC	0.304
TCAGTACA	0.319
GTCAGGAA	0.0369
GTTGGAAA	0.165
AGTCATAA	0.0855
CCGTGTCA	0.121
TGGTACAA	0.386
CCAGCCCC	-0.304
AACGACAT	0.417
CTATGACC	-0.0237
CCTTTGGC	-0.132
AGGGGCAG	-0.13
ATATCCTG	0.0176
CCAAAGAG	-0.0341
AGGACACA	0.472
CATGTCAC	0.291
CTACTAGA	-0.0895
CCGACAAC	0.167
AGCTGGAG	-0.251
TACATCTA	0.105
AGACAAGA	0.3
CTCCTTAA	-0.0988
GATTGTAC	0.0546
AGACACAG	0.131

Sequence	PBM E-score
CGGACGAG	0.0588
ATTGTCGG	0.318
GCCCGGAA	0.0421
GGAGACAC	0.0421
ACTGAAGA	0.147
GCGGGATA	0.0848
ATCAGGAG	-0.0236
CGCACTTA	-0.0705
CATTTGCA	0.0736
AACTGCCC	-0.105
AAAGCACG	0.0204
ACTAAAAC	0.14
CGACAGAC	-0.0767
GCAAACCC	-0.225
CGCAGACC	-0.123
TAATGTAA	0.114
AAAGGCCG	-0.00669
GGACAAGA	0.458
GCCGGTCC	-0.233
AGACAAAA	0.437
GTCTGTGA	0.0908
AATCTTCA	0.211

From the supplement of paper PMC3334620
